In PubChem BioAssay one finds z-score data, which are given here for eleven compounds.

This assay can be described thus: MM1S cell viability effects, profiling panel, calcein-AM fluorescence, 48 h, basal (AID 1165).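 Also: viability of MM1S multiple myeloma cells under basal unstimulated conditions; test concentration not given here.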 The settings on record: higher = more signal.
Turning to `CO[C@H]1COC(=O)[C@@H]2CCCN2C(=O)CC=C[C@@H](C)[C@H](OC)COC(=O)CC=C[C@@H]1C`, the z-score was 0.292. Next, `CC(C)CON=C1C[C@@H](O)[C@@H](O)[C@@H]2[C@@H]3C(=O)N([C@@H](C)c4ccccc4)C(=O)[C@@H]3CC[C@H]12`: 0.844. For `O=C1[C@H]2[C@H]3[C@H](O)[C@H](O)CC(=NOC[C@@H](O)COCc4ccco4)[C@@H]3CC[C@H]2C(=O)N1c1ccc(F)cc1F`, the z-score was 0.136. Regarding `CO[C@@H]1COC(=O)CCC[C@@H](C)[C@H](OC)COC(=O)CCC[C@H]1C`, the z-score was -0.197. As to `C=CC[C@@H]1C=C[C@H](ON=C[C@@H](OC)[C@H](C)C=CCC(=O)OC)[C@@H](CO)O1`, the z-score was 0.486. Next, `CCCC[C@@H](O)C1=C(C)C[C@H]2C(=O)N(Cc3ccccc3)C(=O)[C@H]2[C@H]1CO`: -0.0699; `CC(CCN1CCc2nc(-c3ccccc3)c(-c3ccccc3)cc2C1)=NO[C@H](C)c1cn([C@@H]2COC[C@H]2O)nn1`: 0.259. As for `CC(C)[C@H](NC(=O)OC(C)(C)C)[C@@H](O)CC(=O)OC(C)(C)C`, the z-score was 0.793.

As for `CCOC(=O)C[C@H]1[C@H](OC(=O)c2ccc(C(=O)c3ccccc3)cc2)[C@@H](NC(=O)c2ccc(-c3ccccc3)cc2)c2cc(OCCCO)ccc2N1C(=O)c1ccc2ccccc2n1`, the z-score is 0.598.

`CCCNC(=O)OC[C@H]1O[C@H](CCON=C[C@@H](OC)[C@H](C)C=CCC(=O)OC)C=C[C@@H]1Oc1ccc(OC)cc1`: the z-score is -0.902. Next, `CCOC(=O)CCN1C(=O)[C@H]2[C@H]3[C@H](O)[C@H](O)CC(=NNC(=O)OCc4ccc(OC)cc4)[C@@H]3CC[C@H]2C1=O`: 0.717.
